PubChem BioAssay (NCI)
This is part of a sample that, as a whole, favours compounds with a hit. Of some 79,000 tested, about 15% had one in any assay. No stated cut-off is given here; in the data, active means growth inhibition above about 70%; inactive means the rest. Where a SMILES comes first, the peptide text is derived from it. The star is where a group is joined. Cbz = O=C(OCc1ccccc1)*

What was measured:
[1] = NCI Yeast Anticancer Drug Screen. Data for the rad50 strain (AID 155);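 further: 0% = growth of vehicle-only cultures of the same strain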; settings: S. cerevisiae rad50 strain growth inhibition; at 50.0 µM; hits give high values
Outline: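 Vehicle-treated cultures provide the reference for the growth inhibition reported for compound-exposed, repair-deficient yeast.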

[2] = NCI Yeast Anticancer Drug Screen. Data for the mec2-1 strain (AID 157); settings: S. cerevisiae mec2-1 strain, at 50.0 µM, hits give high values
Outline: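 Test agents were screened against the mec2-1 yeast strain, with defined DNA repair or cell cycle alteration. Growth was scored as inhibition against vehicle-only controls.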

[3] = NCI Yeast Anticancer Drug Screen. Data for the sgs1 mgt1 strain (AID 161);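 further: 0% = growth of cultures given vehicle only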; settings: S. cerevisiae sgs1 mgt1 strain, at 50.0 µM, hits give high values
Outline: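 Read-out: growth inhibition vs vehicle controls. Cells: mutant yeast strain deficient in DNA damage repair.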

[4] = NCI Yeast Anticancer Drug Screen. Data for the cln2 rad14 strain (AID 165);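 further: 0% = growth equal to vehicle treated cultures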; settings: S. cerevisiae cln2 rad14 strain, at 50.0 µM, hits give high values
Outline: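 Growth of compound-exposed yeast (cln2 rad14 genotype) measured and expressed as inhibition relative to vehicle.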

[5] = NCI Yeast Anticancer Drug Screen. Data for the bub3 strain (AID 167); settings: S. cerevisiae bub3 mutant strain, at 50.0 µM, hits give high values
Outline: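 Mutant yeast screening strain plus compound; vehicle-treated cultures serve as the 0% inhibition reference.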

[6] = NCI Yeast Anticancer Drug Screen. Data for the mlh1 rad18 strain (AID 175); settings: S. cerevisiae mlh1 rad18 strain growth inhibition; at 50.0 µM; hits give high values
Outline: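 In this whole-cell yeast screen, a strain with altered DNA damage repair is challenged with compound, and its growth is measured against matched vehicle-treated controls.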

Measured: growth inhibition

Cc1ccc2nc(-c3cccc([N+](=O)[O-])c3)c(N=O)n2c1
inactive: [1] -0.7% | [2] 4.35% | [3] 1.05% | [4] -14.9% | [5] 2.1% | [6] 21.2%

O=C1c2ccccc2C(=O)N1CN1CCC(CCCC2CCN(CN3C(=O)c4ccccc4C3=O)CC2)CC1
inactive: [1] -58.5% | [2] -34.2% | [3] -36.3% | [4] -11.1% | [5] -48.1% | [6] -44.8%

CC(=O)NCS(=O)(=O)O
inactive: [1] -25.3% | [2] -13.4% | [3] -0.9% | [4] -34% | [5] -12.3% | [6] -9.55%

CN(C)c1ccc2c(c1)c1cc(N(C)C)ccc1n2Cc1ccccc1
inactive: [1] -2.05% | [2] -19.6% | [3] 12.2% | [4] -30.4% | [5] 1.95% | [6] -10.2%

C/C(=C\c1ccccc1)C(O)S(=O)(=O)O (configuration not stated)
inactive: [1] 4.5% | [2] -0.35% | [3] -2.9% | [4] 11.9% | [5] -12.1% | [6] -4.55%

CCOC(=O)CCCCCC#N
inactive: [1] 1.35% | [2] -18.4% | [3] -6.1% | [4] -1.75% | [5] -9.5% | [6] -0.15%

CC(=O)COc1ccccc1-c1ccccc1
inactive: [1] 5.4% | [2] 8.55% | [3] 4.9% | [4] -34.8% | [5] 8.6% | [6] -14.7%

O=C(O)CCCCCNC(=O)c1ccccc1
inactive: [1] 18.3% | [2] 14.8% | [3] 16.2% | [4] 6.4% | [5] -8.2% | [6] 22.2%

CC(C)(C)[N]=[V]([Cl])([Cl])[Cl]
inactive: [1] 3.65% | [2] -0.65% | [3] -7.3% | [4] -6.35% | [5] -10.6% | [6] -10.1%

CCC(C)SC1=NC(N)=NC2=NC=NC21 (configuration not stated)
inactive: [1] -11.6% | [2] -2.85% | [3] -9.3% | [4] -21.8% | [5] 6.05% | [6] 4.25%

C(=C\c1csnn1)/c1ccc(/C=C/c2csnn2)cc1
inactive: [1] -18% | [2] 15.9% | [3] 7.7% | [4] 11.9% | [5] 5.3% | [6] -8.2%

NC(C(=O)O)c1ccc(F)cc1 (configuration not stated)
inactive: [1] -9.1% | [2] -1.4% | [3] 28.7% | [4] -10% | [5] 2.4% | [6] 37.5%

Cc1cc(C)cc(C(=O)OC2CCCC2)c1
inactive: [1] 1.2% | [2] 0.35% | [3] -3.85% | [4] 4.5% | [5] -5.2% | [6] 22.9%

C[Si](C)(C)Nc1ncnc2c1ncn2[Si](C)(C)C
inactive: [1] 14.6% | [2] 4.85% | [3] 21.6% | [4] -9.3% | [5] 2.85% | [6] 7.05%

Clc1c(-c2ccccc2)oc2nc3ccccc3nc12
inactive: [1] 13.9% | [2] 6.85% | [3] 13.6% | [4] 21.6% | [5] -1.55% | [6] 26.2%

Nc1scc[n+]1CCC(=O)[O-]
inactive: [1] -10.1% | [2] 0.75% | [3] 3.4% | [4] -13.2% | [5] -2.75% | [6] -15.8%

C[Si]1(C)CC[Si](C)(C)OS(=O)(=O)O1
inactive: [1] 8.2% | [2] -8.35% | [3] -4.75% | [4] -49.8% | [5] -9.05% | [6] 3.6%

COc1ccc(CSC(=S)Nc2ccc(C)c(Cl)c2)cc1
inactive: [1] 26% | [2] 18.2% | [3] 18.6% | [4] 10.1% | [5] -3.35% | [6] 17.2%

COc1ccc(/C=C/C(=O)C(C)(CN(C)C)CN(C)C)cc1
inactive: [1] 0.95% | [2] -13.8% | [3] 4.95% | [4] 6.85% | [5] -11.2% | [6] 11.8%

C=C1C(=O)OC2C1CC(OC(C)=O)/C(C)=C/CCC1(C)OC21 (configuration not stated)
inactive: [1] -4.5% | [2] -35.3% | [3] 6% | [4] -6.25% | [5] -27.6% | [6] -68.2%

Cc1ccc(S(=O)(=O)c2ccc(C)cc2C(=O)O)cc1
inactive: [1] -8.6% | [2] -19.3% | [3] -1.4% | [4] -9.8% | [5] -30.2% | [6] -22.4%

O=C(O)C(CO)NC(=O)C1CCCN1C(=O)OCc1ccccc1 (stereo not drawn) (Cbz-Pro-Ser-OH; configuration not given here)
inactive: [1] -1.95% | [2] -17.8% | [3] -5.7% | [4] -1% | [5] -4.75% | [6] -18%

CN(C1c2ccccc2Oc2ccccc21)S(=O)(=O)c1ccc([N+](=O)[O-])cc1
inactive: [1] 9.9% | [2] -2.7% | [3] 6% | [4] 21.8% | [5] 3.35% | [6] 40.1%

CC1(C)C=C(C(=O)O)C(C)(C)N1O
inactive: [1] -8.95% | [2] -25.8% | [3] 5.65% | [4] 6.9% | [5] 14.3% | [6] 2.25%

O=c1c2n(c(=O)c3n1CCC=3)CCC=2
inactive: [1] -2.5% | [2] -13.5% | [3] -0.6% | [4] -25.1% | [5] -6.85% | [6] 9.35%

Cc1cc2ncn(C3CCCCO3)c2cc1C (configuration not stated)
inactive: [1] 8.25% | [2] -10.8% | [3] -9.4% | [4] 13.3% | [5] 3.85% | [6] -26.4%

COc1ccc(N=Nc2ccccc2)cc1
inactive: [1] 3% | [2] 3.8% | [3] -5.6% | [4] -10.6% | [5] -11.8% | [6] -4.95%

CCCCCCCCCCCCCCCCCCCCC1CC(=O)OC1=O (configuration not stated)
inactive: [1] 41.6% | [2] 11.8% | [3] 36.4% | [4] 9.45% | [5] 2.7% | [6] 29.2%

Cc1c(CN(C)C)ccc2ccccc12
inactive: [1] -6% | [2] -6.05% | [3] 3.95% | [4] -34.4% | [5] 0.6% | [6] -8.95%

O=C(Nc1ccccn1)c1ccc([N+](=O)[O-])cc1
inactive: [1] 33% | [2] 7.95% | [3] 15.4% | [4] 5.45% | [5] -1.8% | [6] -2.4%

C=CCN1C=CC=C/C1=C\C=C(/C#N)C(=O)OCC
inactive: [1] 10.8% | [2] 12.7% | [3] 7.8% | [4] -15.2% | [5] -8.65% | [6] 7.35%

CC12CC3CC/C(=N\O)C(C1)C3(N1CCOCC1)C/C2=N/O (configuration not stated)
inactive: [1] -22.2% | [2] -16.7% | [3] -10.2% | [4] 0.3% | [5] -14.8% | [6] 8.8%

Oc1[nH]c2ccccc2c1N=Nc1nc(-c2ccccc2)cs1
inactive: [1] -40.6% | [2] -52% | [3] -46% | [4] -0.9% | [5] -30.4% | [6] -18.8%

O=C(NC(=O)c1c(F)cccc1F)Nc1ccc(Cl)nc1
inactive: [1] 8.75% | [2] 5.95% | [3] -0.2% | [4] 2.3% | [5] 21.9% | [6] 10.1%

CN1C(C(=O)Nc2nccs2)=C(O)c2ccccc2S1(=O)=O
inactive: [1] 2.15% | [2] 7.35% | [3] 19.9% | [4] -11.2% | [5] 7.05% | [6] 21.6%

O=C(O)C1CC2(CCC1c1ccccc1)SCCS2 (configuration not stated)
inactive: [1] 6.7% | [2] 1.15% | [3] 12.1% | [4] 13.6% | [5] 6.5% | [6] -9.85%

O=C(O)C1CC1Br (configuration not stated)
inactive: [1] 9.15% | [2] -15.3% | [3] -3.65% | [4] -14.4% | [5] 2.45% | [6] 5.8%

CC1NNC(=S)NN1
inactive: [1] -19.3% | [2] 1.35% | [3] 0.85% | [4] -9.7% | [5] 1.4% | [6] 11.8%

CCOC(=O)C(C(C)=O)C(c1ccc(N(C)C)cc1)c1ccc(N(C)C)cc1 (configuration not stated)
inactive: [1] 4% | [2] -4.35% | [3] -6.6% | [4] -2.4% | [5] 3.95% | [6] -3.4%

CCCOc1ccc(C2=C(c3ccccc3)C(=O)C(c3ccccc3)=C2c2ccccc2)cc1
inactive: [1] 34.2% | [2] 15.6% | [3] 20.6% | [4] 20.2% | [5] 2.25% | [6] 20.6%

CC1=C(C#N)C(=O)OC1(C)C1CCCC(=O)C1 (configuration not stated)
inactive: [1] -24.8% | [2] -1.45% | [3] -11.3% | [4] -2.7% | [5] 1.95% | [6] -3.75%

OCC1CC(c2ccccc2)=NO1 (configuration not stated)
inactive: [1] -19.9% | [2] -11.1% | [3] -11.2% | [4] -20.2% | [5] -3.9% | [6] -17.6%
